Only some compounds are listed: those with a hit (about 4% of all), similar ones and a draw of the others.
MITF TRPM1 inh – inhibitors of MITF-driven TRPM1 promoter in melanoma cells. SK-MEL-5 TRPM1 promoter luciferase, 24 h. inhibition, % at 12.5 µM. 0.83% of 330,000 active. AID 488899;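 active = mean inhibition across replicates of 60% or more, whatever share of single replicates reaches that level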
PAX8 inh HTS – lowers PAX8-driven luciferase in RMG-I cells. RMG-I TPO-luciferase reporter, SteadyGlo, 24 h. 1.2% of 360,000 active. AID 652154. inhibition, % at 12.6 µM;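 active = mean replicate inhibition at least 60% with every replicate also reaching 60%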;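 note: luciferase light reporting Pax8 driven TPO promoter activity; plate controls were median of neutral control wells for no effect and mitoxantrone controls for full effect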
esBAF inh – inhibitors of esBAF chromatin remodeling in mouse ES cells; Bmi1-luciferase knock-in reporter, 24 h; 100% = twice the neutral-well signal; reporter increase, % at 12.5 µM; 2% of 350,000 active; AID 602393; in the data active = activation above about 40%;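 note: 0% = median of the plate's neutral control wells and 100% = double that signal; a rise in the Bmi1 reporter signal indicates esBAF inhibition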
MITF TRPM1 HTS – MITF TRPM1 promoter activation in melanoma cells; SK-MEL-5 TRPM1-promoter luciferase, 24 h; % of positive control, neutral wells = 0; activation, % at 12.5 µM; 0.75% of 300,000 active; AID 588334;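 active = mean activation of at least 80% with every replicate also reaching 80%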;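 note: 0% = neutral control wells and 100% = parthenolide positive control wells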
Wnt bcat act – activators of Wnt/beta-catenin signaling. 1.2% of 300,000 active. Wnt/beta-catenin reporter cell assay, activator, plate reader. AID 743398. activation, % at 9.35 µM; in the data active = activation above about 30%, passing the limit was not always enough;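 note: 0% = neutral control wells and 100% = positive control wells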
EWS-Fli inh – EWS/Fli transcriptional activity inhibition; A673 NR0B1-luciferase reporter, viability-normalised; inhibition, % at 12.6 µM; 0.67% of 350,000 active; AID 651661;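 active = mean inhibition of at least 50% after viability correction, with every replicate also passing that limit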;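 note: firefly luciferase signal divided by Alamar Blue viability fluorescence both relative to DMSO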
Active calls of the source: *; u = inconclusive; x = not tested or not shown.

SMILES	MITF TRPM1 inh	PAX8 inh HTS	esBAF inh	MITF TRPM1 HTS	Wnt bcat act	EWS-Fli inh
COc1ccc(C(C(=O)NC2CCCCC2)N(C(=O)CCl)c2ccc(OC)cc2)cc1 (stereo not drawn)	82*	x	x	-80	x	x
C=CCNc1nc(N)c(C(=O)Nc2cc(C)on2)s1	-57	x	32	55	x	x
C[C@@H]1CCCCO[C@H](CN(C)Cc2ccc(Cl)c(Cl)c2)[C@@H](C)CN([C@H](C)CO)C(=O)c2cc(NC(=O)CCCCCC(=O)Nc3ccccc3N)ccc2O1	x	73*	x	x	x	9
Brc1ccc(-c2cn3c(n2)SCC3)cc1	-69	-177	58*	66	42*	-118
O=C(NC1CCCCC1)C(c1ccc(F)cc1)N(CCc1ccccc1)C(=O)CN1C(=O)c2ccccc2S1(=O)=O (stereo not drawn)	64*	8	4	-63	-5	13
Cc1ccc(-n2c(O)c(C=NCc3ccccn3)c3ccccc3c2=O)cc1	-3	2	-4	5	61*	-6
CC(C)=CCN(C(=O)C#Cc1ccccc1)[C@H](CO)c1ccccc1	x	105*	x	x	x	42
CC1(C)CC(=O)c2cnc(N3CCc4ccccc43)nc2C1	-59	-171	x	x	39*	-64
On1c(-c2ccccc2)nc2ccccc21	-12	-13	x	14	8	-2
Cc1ccc(NC(=O)Nc2ccc(Cl)cn2)cc1	-78	-176	x	78	16	-119
Cc1cccc(NC(=O)Nc2cccc(F)c2)n1	-20	x	68*	20	x	x
Cc1ccc2oc(-c3ccccc3)nc2c1	-19	x	x	22	x	x
Cc1nc2ccc(-c3nc4ccc(N)cc4[nH]3)cc2[nH]1	9	69*	x	-10	1	-19
COc1cc(CC(=O)NC2CCCc3ccccc32)cc(OC)c1OC (stereo not drawn)	1	0	5	0	-5	3
CN1CCN(/N=C/c2ccc(Cl)c(Cl)c2)CC1	-82	-140	x	88*	x	x
COc1cccc(-c2nc(CS(=O)(=O)CC(=O)NCCC(C)C)c(C)o2)c1	11	0	5	-7	38*	-1
CS(=O)(=O)c1sc(C#N)c2c1C(=O)CC(c1ccccc1)C2 (stereo not drawn)	87*	131*	x	x	-10	42
O=C(N/N=C/c1ccc([N+](=O)[O-])o1)c1ccccc1-n1cccc1	78*	16	-9	-77	10	23
O=C(C[C@@H]1CC[C@@H](NC(=O)Nc2ccc3c(c2)OCO3)[C@H](CO)O1)NCc1ccc(F)cc1	x	-2	-2	x	x	-10
O=C(Nc1ccc(Cl)cc1Cl)c1ccc2ncsc2c1	-189	-121	59*	112*	u	-132
Cc1ccc2cccc(NS(=O)(=O)c3ccccc3)c2n1	x	96*	x	x	-3	-32
CCCc1cc(C(N)=O)c(NC(=O)c2ccco2)s1	-37	-86	26	x	41*	x
COc1ccc(S(=O)(=O)N(C)C[C@H]2Oc3ccc(NC(=O)Nc4ccc5c(c4)OCO5)cc3C(=O)N([C@@H](C)CO)C[C@H]2C)cc1	x	x	-2	x	x	-5
COc1cc(/C=C/C(=O)c2ccc(NS(=O)(=O)c3ccc(C)cc3)cc2)cc(OC)c1O	67*	81*	x	-66	-4	x
CS(=O)(=O)N1CC2(C1)[C@@H](c1ccccc1)[C@@H](CO)N2CC1CCCC1	x	x	x	x	x	1
SMILES	MITF TRPM1 inh	PAX8 inh HTS	esBAF inh	MITF TRPM1 HTS	Wnt bcat act	EWS-Fli inh
Clc1ccc(-c2noc(COc3ccccc3)n2)cc1	-50	x	35	52	x	x
Cc1ccc(Cn2c(SCC(=O)NCc3ccco3)nc3ccsc3c2=O)cc1	2	x	-1	-2	x	x
N=c1n(Cc2ccccc2)c2ccccc2n1Cc1ccccc1	-3	34	x	5	-6	x
COc1cccc(NC(=O)N2CCc3nc(Nc4ccc(C(C)C)cc4)ncc3C2)c1	x	11	70*	x	-8	-25
CC(C)COC(=O)N(C)c1ccc(C(O)(C(F)(F)F)C(F)(F)F)cc1	-24	x	45*	26	0	x
O=C(Cc1c(O)c2ccccc2[nH]c1=O)NC1CCCCCC1	-2	x	3	1	0	x
O=C1C=C(NCc2ccccc2)CCC1	11	74*	x	-8	0	0

High-throughput results from PubChem BioAssay.
